Sampled rows, rich in hits. Any-hit rate of the full collection: about 5.9%.
GALK inhibitor: galactokinase (human) inhibition; P51570; Purified GALK, Kinase-Glo residual ATP luminescence; Potency, µM (highest dose often 57.5 µM), inactives show at the top dose activity change, negative = inhibition, most hits filed as inhibitors; 270,000 compounds, 0.007% hits; note: potency is the fitted concentration of half-maximal effect
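The enzyme phosphorylates galactose (100 uM) using ATP (35 uM); inhibition is detected as higher residual ATP, quantified by bioluminescence after 1 h reaction at room temperature, pH 8.0.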
FBPA coupling cs: coupling enzyme interference in Giardia aldolase counter-screen; coupling enzyme system counterscreen, AmpLite Red fluorescence; activity change, negative = inhibition, % at 58.2 µM, hits read low; 290,000 compounds, 0.67% hits; AID 2472; in the data active = activity change below about -30%
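Compounds tested against the coupling enzymes alone at 57.5 uM final; readout was AmpLite Red fluorescence (525/598 nm) after 20 min at RT.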
TrxR1 substrate: substrates of rat thioredoxin reductase 1. O89049. purified TrxR1 substrate turnover, NADPH consumption readout. Potency, µM (top dose mostly 114 µM), for the others: at the highest dose activity change, negative = substrate turnover. 390,000 compounds, 0.01% hits; note: potency is the fitted concentration of half-maximal effect; nearly all actives have a fitted effect of over 50% in size
Target sequence (O89049 whole entry, looked up): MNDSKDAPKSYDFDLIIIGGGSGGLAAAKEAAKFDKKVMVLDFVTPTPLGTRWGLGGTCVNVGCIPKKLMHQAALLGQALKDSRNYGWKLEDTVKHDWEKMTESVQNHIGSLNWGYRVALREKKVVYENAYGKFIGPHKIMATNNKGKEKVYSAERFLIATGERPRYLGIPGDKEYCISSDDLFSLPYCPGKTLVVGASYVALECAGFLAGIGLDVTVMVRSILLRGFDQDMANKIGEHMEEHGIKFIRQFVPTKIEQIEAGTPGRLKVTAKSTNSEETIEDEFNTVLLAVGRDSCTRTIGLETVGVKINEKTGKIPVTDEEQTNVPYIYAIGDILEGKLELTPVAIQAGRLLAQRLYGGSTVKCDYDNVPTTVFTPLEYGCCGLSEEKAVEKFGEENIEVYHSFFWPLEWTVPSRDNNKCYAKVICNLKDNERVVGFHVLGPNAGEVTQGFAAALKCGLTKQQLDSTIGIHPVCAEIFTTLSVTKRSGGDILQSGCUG
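Rat TrxR1, dispensed at 90 nM, was prereduced with 400 uM NADPH (final) for 5 min at ~22 deg C, then incubated with compound 15 min before 400 uM selenite. A first-read NADPH fluorescence drop versus no-compound background flagged substrates.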
VP16 counter: inhibits Gal4-VP16 luciferase reporter, ROR gamma counter-screen. Drosophila S2 Gal4-VP16 UAS-luciferase, luminescence, 20 h. Potency, µM (highest dose often 53.6 µM), for the others: at the highest dose activity, negative = inhibition, usual class: inhibitors. 310,000 compounds, 3.5% hits. AID 2546;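 note: Gal4-VP16 expression switched on by copper sulfate through the metallothionein promoter; potency is the fitted concentration of half-maximal effect; nearly all actives have a fitted effect of over 50% in size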
rTrxR1 inhibitor: inhibitors of rat thioredoxin reductase 1; recombinant rTrxR1, NADPH fluorescence consumption, selenite substrate; Potency, µM (series often up to 114 µM), for the others: at the highest dose activity change, negative = inhibition, most hits filed as inhibitors; 390,000 compounds, 1% hits; O89049; note: potency is the fitted concentration of half-maximal effect; nearly all actives have a fitted effect of over 65% in size
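Rat TrxR1 (90 nM in the dispensed reagent) was pre-reduced with 400 uM NADPH for 5 min at room temperature, then incubated with compound for 15 min. After 400 uM selenite was added, NADPH fluorescence (Ex 340/Em 450 nm) was followed for 8 min.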
RORg inh: ROR gamma (mouse) transcription inhibition; 310,000 compounds, 5.4% hits; Potency, µM (highest dose often 53.6 µM), without a hit: at the highest dose activity change, negative = inhibition, most hits filed as inhibitors; Drosophila S2 Gal4-RORgamma UAS-luciferase reporter, 20 h; P51450; AID 2551; note: potency is the fitted concentration of half-maximal effect; nearly all actives have a fitted effect of over 60% in size
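Stable Schneider cell line, Gal4 DNA-binding domain fused to ROR gamma, UAS-luciferase. Cmpd 1 hr RT → CuSO4 700 uM final → 20 hr RT → luciferase reagent 10 min → luminescence.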
Numbers without * were called inactive; u = inconclusive; x = not tested or not shown; [ ] = another dose, or the depositor's remark. Unless noted, calls come from the whole dose curve; as a rule, active = well fitted curve in the direction sought with a large enough effect; inconclusive = small, poorly fitted or top-dose-only effect, or another doubt; inactive = no such curve, though single readings can be large; an effect the other way counts as inactive or inconclusive. % is set by controls: 0 for no effect and ±100 for the full control effect.

SMILES | GALK inhibitor | FBPA coupling cs | TrxR1 substrate | VP16 counter | rTrxR1 inhibitor | RORg inh
O=C(Nc1ccc2nc(SCC(=O)N3CCc4ccccc43)sc2c1)c1ccccc1 | x | x | 14.1% | x | 44.6% | x
CCOC(=O)C1(CC2CCCCO2)CCN(Cc2cc(F)ccc2-n2cccn2)CC1 (stereo unspecified) | 0.6% | -1.8 | -6.7% | 15.4% | -0.2% | 15.5%
COc1ccc2[nH]cc(CCNC(=S)NCCc3ccccc3)c2c1 | 7.6% | 1.5 | -4.3% | -23.0% | -10.5% | 11.2µM*
N#Cc1c(Nc2ccccc2C(F)(F)F)s[nH]c1=O | 0.4% | -0.7 | -5.4% | 11.2µM* | -1.9%[57.1 µM] | 14.1µM*
COCCN(CC(=O)Nc1cccc(C)c1C)C(=O)C1(c2ccccc2)CC1 | x | x | 1.1% | x | 12.6% | x
COCCNC(=O)C(=O)NCC(c1cccnc1)N1CCN(c2ccccc2F)CC1 (stereo unspecified) | x | x | 4.6%[11.4 µM] | x | 13.8% | x
O=[N+]([O-])c1ccccc1/C=N/NC1=NS(=O)(=O)c2ccccc21 | -1.3% | -8.4 | -11.8% | -9.2% | 6.0% | 1.6%
S=c1[nH]nc(-c2ccccn2)n1/N=C/c1cccc(Cl)c1 | -2.7% | 0.0 | -8.3% | u | u | 11.2µM*
Cn1ncc2c(NNC(=O)c3ccc(Cl)cc3Cl)ncnc21 | -0.4% | -12.4 | -1.7% | 7.08µM* | 8.6% | 6.31µM*
Cc1nc(-c2ccccc2)sc1C(=O)O | -2.1% | 6.9 | -1.6% | -16.9% | -2.9% | -32.9%
COc1cccc(N2CCN(c3ncnc4c3[nH]c3ccccc34)CC2C)c1 (stereo unspecified) | -1.1% | -1.5 | x | 14.1µM* | x | u
CC(=O)N1CCc2cc(S(=O)(=O)CCC(=O)N3CCN(c4cc(C)ccc4C)CC3)ccc21 | 7.2% | 2.3 | 4.9% | -13.9% | 31.8% | 18.6%
COc1ccc(C(=O)NCC(c2ccco2)N2CCCCC2)cc1S(=O)(=O)Nc1ccc(C)cc1 (stereo unspecified) | x | x | 1.8% | x | 32.2% | x
O=C(CCNc1cccc(F)c1)c1cccc([N+](=O)[O-])c1 | -1.2% | -2.7 | -3.0%[57.1 µM] | 25.1% | 6.31µM* | u
CC(=O)N1CCN(C(=O)c2cc(C)oc2C)CC1 | x | x | 2.5% | x | 18.0% | x
O=c1cc(N2CCc3ccccc3C2)[nH]c(=O)n1-c1ccc(Br)cc1 | -1.8% | -2.0 | 2.9% | -9.7% | -16.8% | -6.8%
Cc1nn(-c2ccccc2)c(Cl)c1CN(C(=O)CCl)c1ccc(Cl)cc1 | -4.3% | 2.9 | -9.8% | u | 22.4µM* | -7.4%[10 µM]
O=C(CCCn1cnc2ccccc2c1=O)Nc1ccccc1F | -2.3% | -0.2 | 3.3%[57.1 µM] | 10.0% | 19.8%[57.1 µM] | 26.8%
S=C(NCC1(c2ccccc2)CCCC1)Nc1ccccc1 | 0.6% | 0.3 | 2.1% | 6.31µM* | 3.9% | 1.58µM*
CCNC(=O)COc1ccc(CC)cc1 | 1.0% | 5.0 | -9.1% | 8.4% | -9.3% | 18.8%
Cc1ccc(NC2=C(NC(=O)c3ccccc3)C(=O)c3ccccc3C2=O)cc1Cl | -0.4% | -47.6* | u | u | 1.58µM* | u
COc1ccccc1NC(=S)N(Cc1ccc(C)cc1)Cc1cccnc1 | -0.1% | -2.0 | -9.4%[57.1 µM] | 4.3%[10 µM] | 16.3%[57.1 µM] | 7.94µM*
Cc1c[nH]c(=O)c([N+](=O)[O-])c1 | 2.4% | -0.2 | 26.4% | -6.8% | 2.6% | -9.2%
COc1ccc(N2CC(C(=O)N/N=C/c3c[nH]c4ccccc34)CC2=O)cc1 (stereo unspecified) | -1.5% | 2.4 | -0.4%[57.1 µM] | 7.1% | 4.3%[57.1 µM] | -2.1%
Cc1ccc(-c2c3c([nH]c(=S)c2C#N)CCCC3)o1 | 5.3% | -18.4 | -10.9% | -1.4% | 44.7µM* | -19.1%
SMILES | GALK inhibitor | FBPA coupling cs | TrxR1 substrate | VP16 counter | rTrxR1 inhibitor | RORg inh
CC(=O)N(Cc1c(C)nn(-c2ccccc2)c1Cl)c1ccc(Cl)cc1 | -4.5% | 1.8 | -12.5% | 6.5% | -6.8% | 7.0%
COCc1n[nH]c(=S)n1-c1ccccc1 | -0.9% | -0.6 | -5.8% | 1.2% | -13.4% | -11.2%
COc1cccc(C(C)NC(=S)NCc2ccc(F)cc2)c1 (stereo unspecified) | 3.5% | 1.4 | -2.9% | 8.91µM* | 0.1% | 5.01µM*
O=C(N/N=C/c1ccc([N+](=O)[O-])s1)C(O)c1ccccc1 (stereo unspecified) | 0.5% | -25.1 | -6.8% | u | u | 17.9%
COC(=O)N/N=C/c1cc(Br)ccc1O | -2.0% | 1.3 | 9.1%[57.1 µM] | u | 19.9%[57.1 µM] | 7.08µM*
CCC(C)NC(=O)CSc1nc2ccc(N3CCOCC3)cc2c(=O)n1CCc1ccccc1 (stereo unspecified) | -1.6% | -22.1 | x | u | x | 7.94µM*
CN(C)CCC(=O)c1ccc(F)cc1 | -2.7% | -1.8 | 8.1% | 4.0% | 1.12µM* | 2.6%
Fc1ccccc1COc1ccc(/C=N/NC(=S)NCc2ccccc2)cc1 | 2.9% | 2.0 | -0.7% | 1µM* | -9.5% | 0.891µM*
CCN1CCN(C2=C(NS(=O)(=O)c3ccc(NC(C)=O)cc3)C(=O)c3ccccc3C2=O)CC1 | 1.7% | x | -3.7% | u | 22.7% | u
Cc1nn(-c2ccccc2)c(C)c1NC(=O)COc1ccc(Br)cc1Cl | 1.8% | 4.6 | -9.1% | -10.7% | -8.2% | u
Cc1ccc(O)c(C=Nc2cc(C)ccc2O)c1 | -0.2% | -4.1 | -1.1% | 20µM* | u | u
COc1ccc(CCNC(=O)c2ccccc2)cc1 | 9.3% | -4.9 | 5.5%[57.1 µM] | 8.4% | 4.0%[57.1 µM] | 23.4%
COc1ccc(OC)c(NC(=S)N2CCN(C/C=C/c3ccccc3)CC2)c1 | -0.9% | 0.1 | -2.4% | 0.7% | -16.0% | 2.82µM*
CNc1ccc(Br)cc(C(=O)/C=C/c2cccc(OC)c2OC)c1=O | 0.4% | -32.4* | -6.9% | u | -7.1% | u
CC(/C=N/n1c(COc2ccccc2)n[nH]c1=S)=C\c1ccccc1 | 2.0% | 4.8 | 2.0% | u | -13.6% | 2.51µM*
NS(=O)(=O)c1ccc(N=Cc2c(O)n(-c3nccs3)c(=O)c3ccccc23)cc1 | -0.8% | 1.0 | -5.6% | -3.0% | -4.9% | -1.0%
CN(C)S(=O)(=O)c1cccc(NC(=O)COC(=O)/C=C/c2ccc(Br)o2)c1 | -0.8% | 1.3 | 3.4% | 7.7% | u | 13.0%
COc1ccc(NC(=O)C(C)n2c(C)c3cnn(-c4ccccc4)c(=O)c3c2C)cc1Cl (stereo unspecified) | x | x | -1.0% | x | 3.0% | x
CCc1ccc(C(C)NC(=O)C2(C)CC2(Br)Br)cc1 (stereo unspecified) | -0.9% | 0.5 | -6.5% | 7.5% | 0.4% | -1.0%

Screens as filed in PubChem.
